# In PubChem BioAssay:
# Active and inactive are the calls of the source.
# Columns and labels:
# [1] = binders of probe aFSTL3 on microarray, primary screen, stem cell growth factor project, biochemical, small-molecule microarray, fluorescence 635/667 (AID 1064); conditions: higher = more signal;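 also: measures binding of the biotinylated anti-FSTL3 antibody to printed compounds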
# [2] = binders from COS7 lysate, DM2A8 probe, primary screen, torsin A project, cell lysate, small-molecule microarray, fluorescence 635/667 (AID 1065); conditions: higher = more signal, COS7 lysate expressing mutant human TOR1A
# [3] = binders of probe aFGF2 on microarray, primary screen, stem cell growth factor project, biochemical, small-molecule microarray, fluorescence 635/667 (AID 1067); conditions: higher = more signal;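 also: measures binding of biotinylated aFGF2 protein to printed compounds on slides; z-score merges feature fluorescence and signal-to-noise across triplicate slides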
# [4] = binders of probe aFGF10 on microarray, primary screen, stem cell growth factor project, biochemical, small-molecule microarray, fluorescence 635/667 (AID 1071); conditions: higher = more signal;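 also: score merges 667 nm spot intensity and signal to noise from triplicate slides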
# [5] = biological target: Neurogenic locus notch homolog protein 2 (Homo sapiens) (UniProt Q04721); assay: Notch2 binders on small-molecule microarrays, primary screen, biochemical, small-molecule microarray, 635 nm fluorescence, stem cell growth factors (AID 1073); conditions: Notch2 binding, higher = more signal
# [6] = biological target: Pro-neuregulin-1, membrane-bound isoform (Homo sapiens) (UniProt Q02297); assay: NRG1 binders on small-molecule microarrays, primary screen, psychiatric disease protein project, biochemical, small-molecule microarray, fluorescence 635/667 (AID 1075); conditions: NRG1 binding, 635 nm fluorescence, higher = more signal;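 also: score combines 667 nm spot fluorescence with signal to noise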
# [7] = system: Neuregulin-1 EGF-like domain; assay: binders of neuregulin-1 EGF-like domain, primary screen, biochemical, small-molecule microarray, 635 nm fluorescence (AID 1081); conditions: small-molecule microarray binding, higher = more signal;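 also: binding of the protein to compounds printed on small-molecule microarray slides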
# [8] = FRG1 promoter luciferase signal modulators, primary screen, FRG1 inhibition for FSHD, cell-based, C2C12 myotubes, firefly/Renilla luciferase, luminescence (AID 1084); conditions: higher = more signal, called active from +8 up or from −8 down
# [9] = binders of probe aFST on microarray, primary screen, stem cell growth factor project, biochemical, small-molecule microarray, fluorescence 635/667 (AID 1086); conditions: higher = more signal;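 also: score merges 667 nm fluorescence with signal-to-noise of each printed compound spot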
# [10] = binders of probe aHhip on microarray, primary screen, stem cell growth factor project, biochemical, small-molecule microarray, fluorescence 635/667 (AID 1087); conditions: higher = more signal;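 also: score merges spot fluorescence at 667nm with spot signal to noise ratio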
# Sequence of Neurogenic locus notch homolog protein 2 (Homo sapiens) (Q04721 whole entry, looked up, canonical isoform): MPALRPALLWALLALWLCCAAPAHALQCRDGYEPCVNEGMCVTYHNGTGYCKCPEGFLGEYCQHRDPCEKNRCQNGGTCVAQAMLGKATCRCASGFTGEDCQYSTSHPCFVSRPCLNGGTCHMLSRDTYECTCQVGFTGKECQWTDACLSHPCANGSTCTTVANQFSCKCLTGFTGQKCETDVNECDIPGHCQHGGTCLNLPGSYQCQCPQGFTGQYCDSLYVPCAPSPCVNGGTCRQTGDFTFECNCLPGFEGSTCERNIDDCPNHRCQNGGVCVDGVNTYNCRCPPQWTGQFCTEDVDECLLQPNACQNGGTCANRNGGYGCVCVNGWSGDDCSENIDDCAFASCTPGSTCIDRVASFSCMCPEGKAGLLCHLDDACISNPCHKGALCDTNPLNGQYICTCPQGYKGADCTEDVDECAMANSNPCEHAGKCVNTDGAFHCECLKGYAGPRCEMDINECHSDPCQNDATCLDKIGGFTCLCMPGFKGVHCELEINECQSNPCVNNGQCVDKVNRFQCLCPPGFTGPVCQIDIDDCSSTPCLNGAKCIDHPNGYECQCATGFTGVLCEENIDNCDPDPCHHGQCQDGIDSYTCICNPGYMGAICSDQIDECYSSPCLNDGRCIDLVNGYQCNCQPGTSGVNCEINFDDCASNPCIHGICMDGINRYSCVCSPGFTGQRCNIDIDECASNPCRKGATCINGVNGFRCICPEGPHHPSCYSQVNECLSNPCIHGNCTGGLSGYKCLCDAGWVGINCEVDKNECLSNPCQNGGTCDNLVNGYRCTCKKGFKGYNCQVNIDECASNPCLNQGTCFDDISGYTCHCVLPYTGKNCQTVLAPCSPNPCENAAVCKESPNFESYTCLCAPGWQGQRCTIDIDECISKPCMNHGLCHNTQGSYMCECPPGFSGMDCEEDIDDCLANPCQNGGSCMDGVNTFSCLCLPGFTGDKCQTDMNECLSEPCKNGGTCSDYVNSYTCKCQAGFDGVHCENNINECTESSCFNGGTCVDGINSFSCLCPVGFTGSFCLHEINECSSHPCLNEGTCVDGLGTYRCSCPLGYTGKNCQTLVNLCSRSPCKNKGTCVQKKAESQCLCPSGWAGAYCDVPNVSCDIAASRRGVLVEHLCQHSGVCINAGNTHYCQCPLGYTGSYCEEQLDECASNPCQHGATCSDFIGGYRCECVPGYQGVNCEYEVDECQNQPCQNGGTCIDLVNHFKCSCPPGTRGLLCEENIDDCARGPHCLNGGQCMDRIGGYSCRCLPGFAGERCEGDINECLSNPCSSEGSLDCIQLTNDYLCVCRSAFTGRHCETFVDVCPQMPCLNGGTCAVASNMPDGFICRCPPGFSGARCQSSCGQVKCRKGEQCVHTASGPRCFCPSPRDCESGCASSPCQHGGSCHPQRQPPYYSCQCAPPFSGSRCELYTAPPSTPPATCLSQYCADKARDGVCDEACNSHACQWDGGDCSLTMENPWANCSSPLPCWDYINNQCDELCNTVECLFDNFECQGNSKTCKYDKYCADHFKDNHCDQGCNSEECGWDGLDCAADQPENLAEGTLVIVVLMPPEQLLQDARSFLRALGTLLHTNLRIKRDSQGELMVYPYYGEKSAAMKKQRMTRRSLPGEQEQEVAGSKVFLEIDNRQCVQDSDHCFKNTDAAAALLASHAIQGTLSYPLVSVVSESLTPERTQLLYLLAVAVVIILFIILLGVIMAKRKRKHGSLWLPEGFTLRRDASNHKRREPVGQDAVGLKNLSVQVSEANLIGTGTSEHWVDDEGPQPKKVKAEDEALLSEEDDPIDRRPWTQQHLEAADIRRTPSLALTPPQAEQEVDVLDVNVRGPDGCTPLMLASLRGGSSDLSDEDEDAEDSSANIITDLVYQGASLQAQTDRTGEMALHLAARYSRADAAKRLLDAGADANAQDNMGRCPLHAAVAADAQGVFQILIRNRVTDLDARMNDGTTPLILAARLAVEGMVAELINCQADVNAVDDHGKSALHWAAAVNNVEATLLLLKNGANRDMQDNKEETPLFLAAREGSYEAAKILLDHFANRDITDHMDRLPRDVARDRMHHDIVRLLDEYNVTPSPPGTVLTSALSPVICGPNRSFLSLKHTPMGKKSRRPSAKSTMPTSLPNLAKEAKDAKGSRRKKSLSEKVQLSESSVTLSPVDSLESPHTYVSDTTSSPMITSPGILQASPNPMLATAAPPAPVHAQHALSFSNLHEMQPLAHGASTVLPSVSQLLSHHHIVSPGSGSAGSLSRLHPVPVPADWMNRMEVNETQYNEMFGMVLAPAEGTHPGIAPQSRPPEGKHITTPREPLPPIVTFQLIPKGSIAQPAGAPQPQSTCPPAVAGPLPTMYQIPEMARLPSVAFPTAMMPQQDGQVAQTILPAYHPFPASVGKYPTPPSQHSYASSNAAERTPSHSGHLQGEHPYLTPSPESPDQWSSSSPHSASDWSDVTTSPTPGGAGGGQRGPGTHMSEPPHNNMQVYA
# Sequence of Pro-neuregulin-1, membrane-bound isoform (Homo sapiens) (Q02297 whole entry, looked up, the tested form may be a part, canonical isoform): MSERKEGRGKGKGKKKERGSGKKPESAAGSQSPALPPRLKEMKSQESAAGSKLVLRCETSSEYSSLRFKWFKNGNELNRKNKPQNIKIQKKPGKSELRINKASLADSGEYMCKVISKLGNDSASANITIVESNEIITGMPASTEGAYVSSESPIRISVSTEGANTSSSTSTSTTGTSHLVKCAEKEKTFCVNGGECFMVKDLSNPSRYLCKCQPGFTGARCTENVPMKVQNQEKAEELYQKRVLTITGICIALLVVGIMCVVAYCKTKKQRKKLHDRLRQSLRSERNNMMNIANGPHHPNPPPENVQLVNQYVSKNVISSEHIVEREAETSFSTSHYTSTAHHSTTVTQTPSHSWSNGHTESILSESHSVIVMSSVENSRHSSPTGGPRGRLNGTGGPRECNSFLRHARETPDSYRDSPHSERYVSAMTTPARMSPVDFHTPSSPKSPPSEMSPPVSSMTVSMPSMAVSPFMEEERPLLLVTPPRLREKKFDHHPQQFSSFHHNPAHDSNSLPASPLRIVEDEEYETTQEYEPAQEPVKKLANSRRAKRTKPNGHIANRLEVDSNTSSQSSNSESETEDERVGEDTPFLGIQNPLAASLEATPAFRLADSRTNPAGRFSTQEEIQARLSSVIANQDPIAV
Structure (SMILES),composite z-score [1],composite z-score [2],composite z-score [3],composite z-score [4],composite z-score [5],composite z-score [6],composite z-score [7],z-score [8],composite z-score [9],composite z-score [10]
CCCC=C(CCC)[C@@H](NS(=O)(=O)c1cccs1)c1ccc(C(=O)OC)cc1,0.002,-0.0193,0.0969,0.646,1.53,1.94,1.18,-3.86 (inactive),0.969,0.398
O=C1C2C=CC(C(O)c3c(F)cccc3Cl)N(Nc3ccccc3)C2C(=O)N1c1ccccc1 (stereo not given),-0.0072,-0.0274,0.0363,0.354,1.7,1.86,1.25,-3.84 (inactive),1.09,-0.359
COCCOC(=O)N1C(=O)[C@@]2(c3cc(C#Cc4ccc(OC)cc4)ccc31)[C@H](c1ccccc1OCCO)N1[C@H](c3ccccc3)[C@H](c3ccccc3)OC(=O)[C@H]1[C@@H]2C(=O)N1CCN(c2ncccn2)CC1,-0.173,0.489,-0.0336,0.619,0.568,0.4,1.23,-1.23 (inactive),0.172,-0.0618
COc1ccc([Si](C)(C)[C@H]2[C@H](CC(=O)N3CCC[C@H]3CO)O[C@@]3(C(=O)N(Cc4cccc(N5C(=O)c6cccc7cccc5c67)c4)c4ccccc43)[C@@H]2C)cc1,-0.354,-0.0115,0.0686,0.483,0.818,1.77,0.981,-4.24 (inactive),0.305,0.166
CCN(CC)c1ccc(N2CC=CC34O[C@@H]5/C=C\CCC(C)OC(=O)C5[C@H]3C(=O)N(C(CO)C(C)C)[C@@H]4C2=O)cc1 (stereo not given in full),0.165,-0.892,-0.0316,-0.551,-0.455,0.12,1.49,0.225 (inactive),-0.344,1.01
COC(=O)[C@@]1(Cc2ccccc2)[C@H]2c3cc(C(=O)N4CCCC4)n(CC4CC4)c3C[C@H]2CN1C(=O)c1ccccc1,0.963,0.365,0.424,0.703,1.6,1.64,1.14,0.692 (inactive),2.15,0.337
C#CCN(CC1=CCCCC1)[C@H](c1ccccc1Br)[C@@H](O)Cc1ccccc1,0.727,0.518,-0.176,-0.123,-0.978,0.251,0.928,-2.16 (inactive),-0.967,-0.166
COCCOC(=O)N1C(=O)[C@@]2(c3cc(C#CCNC(N)=O)ccc31)[C@H](C(=O)NC[C@H](O)c1ccccc1)[C@H]1C(=O)O[C@H](c3ccccc3)[C@H](c3ccccc3)N1[C@@H]2c1ccccc1OCCO,-0.12,0.294,-0.0899,0.745,1.11,0.891,1.09,-0.864 (inactive),-0.177,-0.113
CCCC[C@H]1OB(O)C[C@H]2C1=C(COc1ccccc1)C[C@H]1C(=O)N(C)C(=O)[C@H]12,-0.32,-0.353,-0.085,0.121,0.85,0.0746,0.462,-0.153 (inactive),1.2,-0.0754
CN1C2C=C(CCCO)C(C3C(=O)N(C(N)=O)C(=O)C32)C1c1ccc(CN2CCCC2)cc1 (stereo not given),0.0355,-0.214,-0.143,-0.0598,-0.851,-0.612,-0.24,0.75 (inactive),-0.887,0.141
COCCOC(=O)N1C(=O)[C@@]2(c3cc(C#CCCO)ccc31)[C@H](C(=O)Nc1nc3ccccc3s1)[C@H]1C(=O)O[C@H](c3ccccc3)[C@H](c3ccccc3)N1[C@@H]2c1ccc(OCCO)cc1,-0.221,0.787,-0.0824,0.871,1.19,0.991,1.07,1.2 (inactive),0.464,0.0176
C[N+](C)(C)CCCCNC(=O)[C@H]1C[C@H]2C(=O)N[C@@H](Cc3ccccc3)C(=O)N2[C@H]1c1ccc(O)cc1,0.288,0.504,-0.074,0.0806,-0.601,-0.158,1.22,0.605 (inactive),-0.0662,-0.0645
COCCOC(=O)N1C(=O)[C@@]2(c3ccccc31)[C@H](c1ccccc1OCCO)N1[C@H](c3ccccc3)[C@H](c3ccccc3)OC(=O)[C@H]1[C@@H]2C(=O)Nc1nc2ccccc2s1,-0.223,1.03,0.0186,1.11,1.02,0.961,1.21,-1.02 (inactive),0.215,0.0274
C=CCOC(=O)[C@@H]1[C@H]2C(=O)O[C@H](c3ccccc3)[C@H](c3ccccc3)N2[C@H](c2ccc(OCCOC(=O)[C@@H]3C[C@@H]4C(=O)N[C@@H](CCCCN(C)C)C(=O)N4[C@@H]3c3ccc(O)cc3)cc2)[C@@]12C(=O)Nc1ccc(I)cc12,-0.317,0.25,-0.0216,0.347,1.2,1.11,1.2,0.0976 (inactive),0.171,-0.108
COC(=O)[C@@]1(Cc2ccccc2)[C@H]2c3cc(C(=O)N4CCCC4)n(Cc4nc5ccccc5[nH]4)c3C[C@H]2CN1C(=O)c1ccccc1,1.19,0.74,-0.0879,0.115,1.72,2.07,0.807,2.63 (inactive),1.65,0.507
COCCCNC(=O)[C@@]1(Cc2ccccc2N=[N+]=[N-])N=C(c2ccc(OCCCO)cc2)O[C@H]1c1ccccc1N=[N+]=[N-],0.622,0.81,-0.252,0.436,1.37,1.52,0.831,-0.702 (inactive),1.36,-0.26

Structure (SMILES),composite z-score [1],composite z-score [2],composite z-score [3],composite z-score [4],composite z-score [5],composite z-score [6],composite z-score [7],z-score [8],composite z-score [9],composite z-score [10]
CC(CO)N1C(=O)[C@@H]2C3C(=O)OCCC/C=C\[C@H]3OC23C=CCN(c2ccc4ccccc4c2)C(=O)[C@@H]13 (stereo not given in full),0.122,-0.933,-0.118,-0.594,-0.874,0.168,1.26,-0.775 (inactive),-0.576,-0.0994
COc1ccc(CCNC(=O)[C@@]2(Sc3ccc(C)cc3)CC(=O)N(C3CCCCC3)[C@@H]2c2ccc(CO)cc2I)cc1,-0.113,0.567,0.0561,0.773,1.23,1.29,1.02,-1.57 (inactive),0.306,-0.0237
O=C1O[C@H](c2ccccc2)[C@H](c2ccccc2)N2[C@H]1[C@@H](C(=O)NC[C@H](O)c1ccccc1)[C@]1(C(=O)Nc3ccccc31)[C@H]2c1ccc(OCCO)cc1,0.0809,0.267,-0.039,0.345,0.404,1.05,1.21,1.8 (inactive),0.368,0.0551
CN1C(=O)C2C=CC(C(O)C3CC=CCC3)N(NC(=O)OC(C)(C)C)C2C1=O (stereo not given),-0.138,0.23,0.218,0.752,1.29,1.64,1.21,2.23 (inactive),0.879,-0.0296
CCCCN1CC=CC23O[C@@H]4C=CCOC(=O)[C@@H]4[C@H]2C(=O)N(CCCCCO)[C@@H]3C1=O (stereo not given in full),0.219,-0.726,-0.187,-0.32,-0.661,0.967,1.34,-0.333 (inactive),-0.603,-0.21
CCCC[C@@H]1C[C@H]1[C@@H](NC(=O)c1ccco1)c1ccc(C(=O)OC)cc1,0.238,-0.0736,-0.124,0.286,-0.253,0.0609,-0.216,-0.0679 (inactive),0.285,0.379
COCCOC(=O)N1C(=O)[C@@]2(c3ccccc31)[C@H](c1ccc(O)cc1)N1[C@H](c3ccccc3)[C@H](c3ccccc3)OC(=O)[C@H]1[C@@H]2C(=O)NC[C@H](O)c1ccccc1,0.0147,0.702,-0.0702,0.157,0.187,1.8,1.26,-0.567 (inactive),0.118,0.0093
C=C/C=C/[C@H]1C(=C)CN([C@@H](Cc2ccccc2)C(=O)OC)[C@@H]1[C@H](O)Cc1ccccc1,0.042,-0.951,-0.203,-0.189,-1.06,-0.824,-0.5,-0.164 (inactive),-0.364,-0.455
C=C(COC)/C(=C/C[C@@H](OC(C)=O)c1ccc(OCCO)cc1)c1cc(C(=O)OC)ccc1OC,-0.524,0.118,-0.0316,0.872,0.62,0.67,0.705,0.296 (inactive),0.627,0.107
O=C(O)[C@@]1(CCS(=O)(=O)c2ccccc2)COC(c2ccc(OCCCO)cc2)=N1,0.803,-0.715,-0.196,-0.0573,-0.243,0.964,1.35,0.143 (inactive),-0.0694,0.35
COc1ccc(COC2OC[C@]3(C)[C@H]4C5=C(CN3C(=O)OC(C)(C)C)[C@H](C)C(CO)C(CO)C5CC[C@@H]24)cc1 (stereo not given in full),0.262,1.27,-0.0832,0.424,1.65,1.02,0.982,2.67 (inactive),1.98,-0.069
[N-]=[N+]=NCc1ccccc1C[C@]1(C(=O)NCC(O)CO)N=C(c2ccc(OCCCO)cc2)O[C@H]1c1ccccc1 (stereo not given in full),0.881,0.34,-0.0039,-0.48,-0.316,0.958,0.849,-0.938 (inactive),0.506,0.158
COC(=O)[C@@]1(Cc2ccc(F)cc2)[C@H]2c3cc(C(=O)N4CCCC4)n(Cc4ccc(C)o4)c3C[C@H]2CN1C(=O)c1ccccc1,0.285,0.145,0.157,0.883,1.53,0.714,1.14,1.62 (inactive),1.29,0.2
COc1cc(CO)cc(I)c1O[C@H]1C=C(C(=O)NCCO)C[C@@H](N(CCN2CCOCC2)C(=O)C2CCOC2)[C@@H]1O (stereo not given in full),-0.458,0.158,-0.12,0.501,-0.0056,-0.0813,-0.479,-1.22 (inactive),0.0409,1.25
CN(C)C(=O)[C@@]1(Cc2ccccc2CN=[N+]=[N-])N=C(c2ccc(OCCCO)cc2)O[C@H]1c1ccccc1,0.214,-0.163,0.0575,0.663,0.604,1.17,0.91,-2.25 (inactive),0.46,-0.169
